Measurements reported in PubChem BioAssay AID2284127 (EPA ToxCast).
Activity calls are given as the source filed them. The calls were made as follows: active = hit-call score of the fitted dose curve at least 0.9, where 1 is the maximum; inactive = score below 0.9.

Biological target: human Receptor-type tyrosine-protein phosphatase F (PTPRF/LAR), PTPRF (gene 5792) (UniProt P10586)
Assay: ERF_TW_ENZ_hPTPRF: Eurofins (ERF) Enzymatic LeadHunter Assay for human Receptor-type tyrosine-protein phosphatase F (PTPRF/LAR)
Procedure: ERF_TW_ENZ_hPTPRF is a biochemical, single-readout assay that uses extracted gene-proteins in a cell-free assay. Measurements were taken 1 hour after chemical dosing in a 96-well plate. See LAR Human Phosphatase Enzymatic Assay, Panlabs.ERF_TW_ENZ_hPTPRF is an assay component calculated from the ERF_TW_ENZ_hPTPRF assay. It is designed to measure enzyme activity using a type of enzyme reporter as detected by fluorescence intensity with spectrophotometry technology.Data from the assay component ERF_TW_ENZ_hPTPRF was analyzed at the assay endpoint, ERF_TW_ENZ_hPTPRF, in the positive analysis fitting direction relative to DMSO as the negative control and baseline of activity. Using a type of enzyme reporter, loss-of-signal activity can be used to understand changes in enzymatic activity as they relate to gene PTPRF. To generalize the intended target to other relatable targets, this assay endpoint is annotated to the phosphatase intended target family, where the subfamily is receptorasA tyrosine phosphatase.
Human recombinant protein phosphatase LAR expressed in E. coli is used. Test compound and/or vehicle is preincubated with 0.48 ng/ml enzymedouble dagger for 15 minutes at 37C in modified HEPES buffer pH 7.2. The reaction is initiated by addition of 10 uM DiFMUP for 60 minutes. Determination of the amount of DiFMU formed is read spectrofluorimetrically at 358 nm/450 nm. […]

Sequence of human Receptor-type tyrosine-protein phosphatase F (PTPRF/LAR), PTPRF (gene 5792) (P10586 whole entry, looked up): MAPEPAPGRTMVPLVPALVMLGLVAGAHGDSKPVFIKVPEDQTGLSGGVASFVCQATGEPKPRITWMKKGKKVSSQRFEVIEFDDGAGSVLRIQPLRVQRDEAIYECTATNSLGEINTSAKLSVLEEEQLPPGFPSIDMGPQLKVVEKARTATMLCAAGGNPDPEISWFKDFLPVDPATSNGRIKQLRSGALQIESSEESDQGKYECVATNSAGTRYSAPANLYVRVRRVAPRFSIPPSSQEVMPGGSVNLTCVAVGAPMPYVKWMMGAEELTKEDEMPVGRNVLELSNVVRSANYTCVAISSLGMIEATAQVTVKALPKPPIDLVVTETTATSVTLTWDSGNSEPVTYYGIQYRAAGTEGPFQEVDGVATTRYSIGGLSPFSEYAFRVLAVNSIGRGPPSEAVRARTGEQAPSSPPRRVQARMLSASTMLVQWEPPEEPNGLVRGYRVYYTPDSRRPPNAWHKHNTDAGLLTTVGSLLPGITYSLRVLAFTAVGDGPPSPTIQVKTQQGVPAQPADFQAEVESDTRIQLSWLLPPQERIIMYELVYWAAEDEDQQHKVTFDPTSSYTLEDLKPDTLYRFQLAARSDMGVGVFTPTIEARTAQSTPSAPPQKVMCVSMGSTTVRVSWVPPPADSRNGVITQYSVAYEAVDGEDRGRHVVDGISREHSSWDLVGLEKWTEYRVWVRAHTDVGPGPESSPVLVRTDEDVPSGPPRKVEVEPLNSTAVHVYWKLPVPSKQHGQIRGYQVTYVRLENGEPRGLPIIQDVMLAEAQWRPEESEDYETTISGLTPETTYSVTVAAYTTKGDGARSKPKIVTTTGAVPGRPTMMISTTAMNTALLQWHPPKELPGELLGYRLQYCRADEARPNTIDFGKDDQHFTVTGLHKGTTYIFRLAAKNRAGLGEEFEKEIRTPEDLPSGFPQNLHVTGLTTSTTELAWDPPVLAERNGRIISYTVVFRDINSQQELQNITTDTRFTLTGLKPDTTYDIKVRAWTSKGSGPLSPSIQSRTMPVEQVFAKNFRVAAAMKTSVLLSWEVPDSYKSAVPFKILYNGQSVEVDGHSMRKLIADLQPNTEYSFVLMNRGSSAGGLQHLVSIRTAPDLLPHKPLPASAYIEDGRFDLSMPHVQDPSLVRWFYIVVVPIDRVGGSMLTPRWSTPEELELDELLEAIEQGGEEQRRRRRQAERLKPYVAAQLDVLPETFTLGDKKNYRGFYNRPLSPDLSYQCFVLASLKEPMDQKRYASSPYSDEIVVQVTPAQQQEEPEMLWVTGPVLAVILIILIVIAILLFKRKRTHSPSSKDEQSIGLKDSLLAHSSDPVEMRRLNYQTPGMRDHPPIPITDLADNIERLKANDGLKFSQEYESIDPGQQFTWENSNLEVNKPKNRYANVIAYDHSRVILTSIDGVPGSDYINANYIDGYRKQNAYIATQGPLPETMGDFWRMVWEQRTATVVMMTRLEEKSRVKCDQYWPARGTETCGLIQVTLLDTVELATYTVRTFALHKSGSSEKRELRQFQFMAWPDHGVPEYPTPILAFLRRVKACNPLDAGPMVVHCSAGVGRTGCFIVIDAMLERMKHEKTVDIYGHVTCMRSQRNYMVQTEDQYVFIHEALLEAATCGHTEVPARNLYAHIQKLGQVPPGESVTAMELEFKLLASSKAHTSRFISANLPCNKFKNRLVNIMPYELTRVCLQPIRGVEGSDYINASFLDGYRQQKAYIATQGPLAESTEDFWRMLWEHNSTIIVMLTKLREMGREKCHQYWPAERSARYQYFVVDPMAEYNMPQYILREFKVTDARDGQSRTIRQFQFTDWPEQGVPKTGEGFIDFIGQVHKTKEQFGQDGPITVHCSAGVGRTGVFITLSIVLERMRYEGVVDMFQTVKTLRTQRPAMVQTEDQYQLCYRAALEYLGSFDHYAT

Structure (SMILES) | AC50
O=C(/C=C/c1ccc(O)cc1)CC(=O)/C=C/c1ccc(O)cc1 | 5 µM (active)
